Some test systems named below: HCT-15 colon; HT29 colon; SNB-75 CNS; SNB-19 CNS; U251 CNS; PC-3 prostate; SK-MEL-5 melanoma; UACC-62 melanoma; SK-MEL-28 melanoma; EKVX NSCLC; SN12C renal; UO-31 renal; TK-10 renal; ACHN renal; CAKI-1 renal; A498 renal; CCRF-CEM leukemia; MOLT-4 leukemia; LOX IMVI melanoma; SK-MEL-2 melanoma.
Common to all, as to test: NCI-60 one-dose screen, 48 h (100 = growth as untreated, 0 = no growth, -100 = all killed)
Common to all, as to conditions: 10 µM unless noted

Values joined by “and” are separate entries in the source; they are usually repeats but may differ in a detail not shown here. Equal values may be shown once. Compounds without any hit were thinned out: in the full panel of roughly 83,000, 20% have a hit.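 Method: cells in 96-well plates; compound added at one concentration; 48 h incubation; percent growth measured; values under 10 scored active.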 Active and inactive are the calls of the source.

As for `CO/N=C/C=C\C(=O)N/C=C/C[C@H]1/C=C/[C@H](O)/C=C\C=C\c2cccc(O)c2C(=O)O1`, the growth in the assay with HCT-15 colon was 11.9% (inactive) and 16.7% (inactive); with HT29 colon it was 9.82% (active) and 7.92% (active); in the assay on SNB-75 CNS it was 25.2% (inactive) and -14.6% (active); in the assay on SNB-19 CNS, 68.3% (inactive) and 56.7% (inactive); in the assay on U251 CNS, 33.3% (inactive) and 32.2% (inactive); in the assay on PC-3 prostate it was 37.5% (inactive) and 25.3% (inactive). Further, the growth in the assay on SK-MEL-5 melanoma is -70.6% (active) and -68.6% (active); in the assay with UACC-62 melanoma, -1.1% (active) and -43.6% (active); in the assay with SK-MEL-28 melanoma it was 32.1% (inactive); with EKVX NSCLC, 35.1% (inactive) and 47.9% (inactive); in the assay on SN12C renal, 48.5% (inactive) and 40.9% (inactive); with UO-31 renal, 14.2% (inactive) and -7.71% (active). Moreover, the growth with TK-10 renal is 53.9% (inactive) and 52% (inactive); in the assay on ACHN renal, 31.1% (inactive) and 22.4% (inactive); with CAKI-1 renal it was 9.88% (active) and 2.94% (active); in the assay with A498 renal it was 44.1% (inactive) and 10.3% (inactive); in the assay on CCRF-CEM leukemia, 33% (inactive) and 32.7% (inactive); in the assay with MOLT-4 leukemia, 27.7% (inactive) and 14.6% (inactive).
On to `CC(O)Cn1cnc2c1c(=O)n(C)c(=O)n2C` (configuration not stated), for which the growth in the assay with HCT-15 colon is 96.4% (inactive); in the assay with HT29 colon it was 109% (inactive); in the assay with SNB-75 CNS it was 83.5% (inactive); in the assay with SNB-19 CNS, 104% (inactive); in the assay on U251 CNS, 81.8% (inactive); in the assay with SK-MEL-5 melanoma, 101% (inactive). Further, the growth with UACC-62 melanoma was 100% (inactive); in the assay with LOX IMVI melanoma, 87.1% (inactive); in the assay with SK-MEL-28 melanoma, 103% (inactive); in the assay with SK-MEL-2 melanoma it was 98.7% (inactive); in the assay on EKVX NSCLC, 100% (inactive); in the assay with SN12C renal it was 98.4% (inactive). Besides, the growth with UO-31 renal is 88.7% (inactive); in the assay with TK-10 renal, 135% (inactive); with ACHN renal, 98% (inactive); in the assay on CAKI-1 renal it was 99.4% (inactive); in the assay on A498 renal it was 110% (inactive); with MOLT-4 leukemia, 98.3% (inactive).
Turning to `S=C1SCN(Cc2ccccc2)CN1Cc1ccccc1`, the growth was 39.8% (inactive) in the assay on HCT-15 colon; 65.4% (inactive) in the assay with HT29 colon; 76.1% (inactive) with SNB-75 CNS; 96.4% (inactive) with SNB-19 CNS; 80.2% (inactive) with U251 CNS; 46.6% (inactive) in the assay with PC-3 prostate. Besides, the growth in the assay with SK-MEL-5 melanoma is 87.1% (inactive); in the assay on UACC-62 melanoma, 82.5% (inactive); with SK-MEL-28 melanoma, 103% (inactive); in the assay with EKVX NSCLC, 98.5% (inactive); in the assay on SN12C renal, 90.5% (inactive); in the assay with UO-31 renal, 26.7% (inactive). In addition, the growth was 75.2% (inactive) with TK-10 renal; 84.5% (inactive) in the assay on ACHN renal; 76.1% (inactive) with CAKI-1 renal; 40.4% (inactive) in the assay with CCRF-CEM leukemia; 70.6% (inactive) in the assay with MOLT-4 leukemia.
As to `CC(=O)C(/C=N/C(N)=O)=C(/C)O`, the growth in the assay with HCT-15 colon was 104% (inactive); in the assay on HT29 colon it was 101% (inactive); in the assay with SNB-75 CNS, 93.8% (inactive); in the assay on SNB-19 CNS, 103% (inactive); with U251 CNS, 99.6% (inactive); with PC-3 prostate, 100% (inactive). The growth in the assay with SK-MEL-5 melanoma is 110% (inactive); with UACC-62 melanoma, 110% (inactive); in the assay with SK-MEL-28 melanoma, 115% (inactive); with SK-MEL-2 melanoma, 119% (inactive); in the assay with EKVX NSCLC, 108% (inactive); in the assay with UO-31 renal, 91.1% (inactive). Besides, the growth with ACHN renal is 99.8% (inactive); in the assay with CAKI-1 renal, 97.9% (inactive); in the assay on A498 renal it was 92.7% (inactive); in the assay with CCRF-CEM leukemia it was 97.4% (inactive).
For `CCCCCCCCCCCCCCCCOc1ccc(C)cc1`, the growth in the assay on HCT-15 colon is 108% (inactive); in the assay on HT29 colon, 106% (inactive); in the assay on SNB-19 CNS, 109% (inactive); in the assay with U251 CNS it was 101% (inactive); with PC-3 prostate it was 102% (inactive); with SK-MEL-5 melanoma, 108% (inactive). Further, the growth in the assay on UACC-62 melanoma was 105% (inactive); with LOX IMVI melanoma, 87.3% (inactive); in the assay on SK-MEL-28 melanoma, 111% (inactive); in the assay on SK-MEL-2 melanoma, 115% (inactive); in the assay with EKVX NSCLC, 99.7% (inactive); with SN12C renal it was 104% (inactive). Besides, the growth with UO-31 renal is 81.5% (inactive); with TK-10 renal it was 109% (inactive); in the assay with ACHN renal, 104% (inactive); with CAKI-1 renal, 105% (inactive); in the assay with A498 renal, 92.3% (inactive); in the assay on CCRF-CEM leukemia it was 127% (inactive). Moreover, in the assay on MOLT-4 leukemia, the growth was 103% (inactive).
As to `Oc1ccccc1/C=N\NC(=S)N/N=C/c1ccccc1O`, the growth in the assay on HCT-15 colon is 19.1% (inactive) and 22.4% (inactive); with SNB-75 CNS, 77% (inactive) and 90.1% (inactive); in the assay with SNB-19 CNS, 51.1% (inactive) and 44.6% (inactive); in the assay with U251 CNS, 41% (inactive) and 24.2% (inactive); in the assay with PC-3 prostate, 35% (inactive); in the assay on SK-MEL-5 melanoma, 35.7% (inactive) and -37% (active). In addition, the growth in the assay with UACC-62 melanoma is 20.4% (inactive) and -5.16% (active); with LOX IMVI melanoma, 28.4% (inactive) and 25.3% (inactive); in the assay on SK-MEL-28 melanoma, 53.6% (inactive) and 58.8% (inactive); in the assay on SK-MEL-2 melanoma, 82.3% (inactive) and 24.6% (inactive); with EKVX NSCLC it was 61% (inactive) and 71.2% (inactive); with SN12C renal, 58.8% (inactive) and 51.3% (inactive). The growth in the assay on UO-31 renal was 12.4% (inactive) and 15.5% (inactive); in the assay with TK-10 renal, 51.4% (inactive) and 24.3% (inactive); in the assay on ACHN renal, 15% (inactive) and 10.8% (inactive); in the assay with CAKI-1 renal, -15.7% (active) and 12.3% (inactive); in the assay with A498 renal, 58.5% (inactive); in the assay with CCRF-CEM leukemia it was 15.9% (inactive) and 15.1% (inactive). Further, the growth in the assay with MOLT-4 leukemia is 21.6% (inactive) and 16% (inactive).

For the origin of these results see PubChem BioAssay (NCI).
